For 89 molecules, inhibition results are on record in PubChem BioAssay AID488899 (Broad Institute, 2010).

The campaign covered roughly 330,000 compounds. About 2,800 (0.85%) were called active. The sample as a whole holds a higher share of actives than the screen did. Unmarked numbers belong to inactive results.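 The calls were made as follows: active = mean inhibition across replicates of 60% or more, whatever share of single replicates reaches that level; inconclusive = some that reach 60%, reason not given; inactive = mean inhibition across replicates below 60%.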

The assay can be described thus: inhibitors of MITF-dependent TRPM1 promoter reporter, primary screen, cell-based, SK-MEL-5, single point, luciferase (AID 488899). The conditions noted are these: SK-MEL-5 TRPM1 promoter luciferase, 24 h; at 12.5 µM; stronger effect = higher value.
What is called inhibition is the drop in the measured response relative to a control, in per cent. On to `O=C(/C=C/c1ccc([N+](=O)[O-])o1)NNC(=O)c1ccc(F)cc1`, for which the inhibition was 80.8% (active).

`CC(C)OC(=O)CN1CCN(c2ccc(Cl)cc2)CC1`: the inhibition was -22.1%.

Regarding `NC(=O)C1(N2CCCC2)CCN(Cc2ccccc2)CC1`, the inhibition is -3.66%.

As for `O=C(NC1=CC(=O)c2ccccc2C1=O)c1ccccc1`, the inhibition is 94.4% (active).

With `COc1ccc(CNCCCn2cnc3c(OCc4ccccc4)ncnc32)cc1`, the inhibition is -4.78%.

In the case of `Cc1n[nH]c(=O)c2c1nnn2Cc1ccc(F)cc1`, the inhibition was 0.048%.

On to `CC(=O)NC(Cc1ccc(F)c(F)c1)C(=O)NC1CCN(C(=O)c2ccc(C)cc2)CC1` (centres undefined), for which the inhibition is 7.52%.

Regarding `CCOC(=O)C1=C(c2ccccc2)NC(=S)NC1c1ccc(Cl)cc1` (centres undefined), the inhibition was -19%.

With `CSc1ncc(Cl)c(C(=O)Nc2cc(C)ccc2C)n1`, the inhibition was 18.6%.

For `CSCCC(NS(=O)(=O)c1ccc2c(c1)oc(=O)n2C)C(=O)NC1CCCc2ccccc21` (centres undefined), the inhibition was 4.17%.

Take `CCN1C(=O)N[C@@H](c2ccccc2)[C@H](C(C)=O)[C@H]1C`: the inhibition is 2.98%.

Take `NC(=O)C1CCN(C(=O)c2ccc(-c3ccccc3)cc2)CC1`: the inhibition was -7.15%.

For the molecule `Cc1ccc(-c2nnc(-c3ccc(NC(=O)c4cccs4)cc3)o2)cc1`, the inhibition is 73.5% (active).

As for `CC(C(=O)NC1CCCC1)N1CCN(S(=O)(=O)c2ccccc2Cl)CC1` (centres undefined), the inhibition was -2.61%.

With `O=C1C=C(NS(=O)(=O)c2ccccc2)C(=O)c2ccccc21`, the inhibition was 65.7% (active).

As for `COc1ccc(S(=O)(=O)N2CCCC2CNC(=O)C(=O)NC2CC2)cc1` (centres undefined), the inhibition is -5.39%.

As to `CCN(CC)CCCC(C)n1c2nc(=O)[nH]c(=O)c-2nc2cc(Cl)ccc21` (centres undefined), the inhibition was 83.3% (active).

As to `Nc1ccc(-n2nncc2-c2ccco2)cc1`, the inhibition is -11.2%.

Regarding `O=c1oc(/C=C/c2ccccc2)nc2ccccc12`, the inhibition was -14.4%.

With `Cn1c(=S)sc2ccc3ccccc3c21`, the inhibition was 0.517%.

With `CCCc1nc2c(c(=O)c3ccccc3n2C)c(=O)n1C1CCCCCC1`, the inhibition is 73.5% (active).

Consider `COc1cc2c(cc1OC)C(C(C)C)=NC(C)(C)C2`, for which the inhibition was 2.2%.

Take `CC[C@H]1CN2CCc3cc(OC)c(OC)cc3[C@@H]2C[C@@H]1C[C@H]1NCCc2cc(OC)c(OC)cc21`: the inhibition was 85.1% (active).

In the case of `C=CC1=C(C(=O)O)N2C(=O)[C@@H](NC(=O)/C(=N\OCC(=O)O)c3csc(N)n3)[C@H]2SC1`, the inhibition was -2.96%.

`CN(CC(=O)O)C(=O)c1ccccc1`: the inhibition is -4.07%.

As for `Cc1cc([N+](=O)[O-])c(=O)[nH]c1C`, the inhibition was -0.774%.

For `CN(C)CC(O)COc1ccc(C(C)(C)c2ccc(OCC(O)CN(C)C)cc2)cc1` (centres undefined), the inhibition was 65.7% (active).

In the case of `CCC1CCCCN1C(=S)Nc1ccc(SC(F)F)cc1` (centres undefined), the inhibition is -3.13%.

Consider `COCCN1C(=O)C(=O)/C(=C(/O)c2ccc(S(=O)(=O)N3CCOCC3)cc2)C1c1ccc(O)c(OC)c1` (centres undefined), for which the inhibition was -1.49%.

`COc1ccc2oc(N)nc2c1`: the inhibition is 7.49%.

Take `COc1ccc(S(=O)(=O)N2CCOCC2)cc1NC(=O)c1ccc(OCC(C)C)c(OC)c1`: the inhibition was -3.59%.

Consider `O=C(NNC(=S)NCCCN1CCOCC1)c1ccncc1`, for which the inhibition was -1.68%.

Consider `CC1(C)N=C(N)NC(Nc2ccc(Cl)cc2)=N1`, for which the inhibition was 4.8%.

For `O=C(OC12CC3CC(CC(C3)C1)C2)c1ccc(NCc2cc(O)ccc2O)cc1`, the inhibition is 66.6% (active).

Take `CCOc1ccc(NC(=O)CCC(=O)N/N=C/c2ccc([N+](=O)[O-])s2)cc1`: the inhibition is 62.8% (active).

With `CC(C)C[C@@H](NC(=O)[C@H]1CCCN1C(=O)Cc1ccccc1)C(N)=O`, the inhibition was 0.4%.

On to `COCCN(Cc1cc2cc3c(cc2nc1Cl)OCO3)C(=O)c1cccc(C)c1`, for which the inhibition is 10%.

On to `O=c1[nH]c2cccnc2n(CCNc2ncc(C(F)(F)F)cc2Cl)c1=O`, for which the inhibition was -3.01%.

Regarding `O=C(O)CCCCCNc1ncnc2ccc(Br)cc12`, the inhibition was 1.66%.

As for `CCc1ccc(NC(=O)CN2CCC(C(=O)c3ccc(OC)cc3)CC2)cc1`, the inhibition is 16.5%.

Take `Cc1ccc(CN2CCN(c3ncccn3)CC2)c(C)c1`: the inhibition was 4.53%.

For `CCN(CC)S(=O)(=O)c1cccc(NC(=O)c2ccc(S(=O)(=O)N3CCCC3)cc2)c1`, the inhibition is 11%.

In the case of `Cc1cccc(NC(=O)c2nnn(-c3cccc(C(F)(F)F)c3)c2N)c1`, the inhibition was -39.6%.

Consider `CCN(CC)S(=O)(=O)c1ccc(NC(=O)c2cnc(C)cn2)cc1`, for which the inhibition was 10.2%.

As to `C[C@H]1CN([C@@H](C)CO)C(=O)Cc2cc(NC(=O)Cc3ccccc3)ccc2O[C@H]1CN(C)S(=O)(=O)c1cccs1`, the inhibition is 14.1%.

On to `COc1cc(SC)ccc1C(=O)Nc1nc(C)cs1`, for which the inhibition is 88.5% (active).

As to `CCOC(=O)N1CCN(C(=O)c2ccc3c(=O)n(CCc4ccc(OC)c(OC)c4)c(=O)[nH]c3c2)CC1`, the inhibition is 2.29%.

For `Cc1ccc2nc(-c3ccc(Br)cc3)cn2c1`, the inhibition was 50.5%.

As to `Cn1c(=O)c2c(nc(SCCNS(=O)(=O)c3ccccc3)n2C)n(C)c1=O`, the inhibition was -8.94%.

With `O=C(CN1CCN(S(=O)(=O)c2ccc(Br)cc2)CC1)Nc1ccccc1C(=O)c1ccccc1`, the inhibition was -0.0235%.

As for `COc1ccc(S(=O)(=O)N2CCOCC2)cc1NC(=O)Cc1coc2cc(C)ccc12`, the inhibition was 5.65%.

On to `N/C(=N\OC(=O)Nc1ccccc1)c1ccno1`, for which the inhibition is -14%.

For `CCOc1ccc(NC(=O)CSc2nc3ccccc3c(=O)n2Cc2cccs2)cc1`, the inhibition is 9.83%.

Regarding `COc1ccc(C(=O)Nc2cccc(NC(=O)c3ccc(OC)cc3OC)n2)c(OC)c1`, the inhibition is -13.3%.

As for `O=C1CC(N2CCN(C(c3ccccc3)c3ccccc3)CC2)C(=O)N1` (centres undefined), the inhibition was -6.57%.

As to `CC(C)(CCl)C(=O)Nc1ccc(Sc2ccc(F)cc2)cc1`, the inhibition is -9.91%.

With `COc1ccc(C2NCCCC2c2ccccc2)cc1` (centres undefined), the inhibition is 14.7%.

For `CCOC(=O)CCCNC(=O)CN1C(=O)NC(CCc2ccccc2)C1=O` (centres undefined), the inhibition was 4.69%.

In the case of `CC(C)CC[n+]1ccn(C2=C([O-])c3ccccc3C(=O)/C2=N\S(=O)(=O)c2ccccc2)c1`, the inhibition was 91.1% (active).

As for `NC(=O)C1CCN(C(=O)c2cc(S(=O)(=O)N3CCN(c4ccccc4)CC3)ccc2Cl)CC1`, the inhibition is 4.66%.

`CCN(CC(=O)Nc1c(F)cccc1F)C(=O)Cc1cccs1`: the inhibition is -11.1%.

With `COc1ccc(-c2cc(=O)oc3cc(OC(C)C(=O)Nc4ccc(CN5CCOCC5)cc4)ccc23)cc1` (centres undefined), the inhibition is -4.64%.

For `CC(=O)Nc1ccc(Nc2cc(C)nc(Nc3ccc(NC(C)=O)cc3)n2)cc1`, the inhibition was -5.88%.

On to `CC(=O)Nc1ccc(S(=O)(=O)NC2Cc3ccccc3C2)cc1`, for which the inhibition was 4.61%.

For `C/C(=N\OCC(=O)O)c1ccc(Cl)cc1`, the inhibition is -2.61%.

As to `COc1cccc(Oc2ccc(N)cc2)c1`, the inhibition was -4.14%.

With `COC(=O)c1ccc(NCc2cc(O)ccc2O)cc1`, the inhibition was -5.57%.

As to `CCOC(=O)C1CCCN(C(=O)/C=C/c2ccc(OC)cc2)C1` (centres undefined), the inhibition is -11.1%.

For the molecule `CNN/C(N=Cc1ccc([N+](=O)[O-])s1)=N\S(=O)(=O)c1cc(C)c(Cl)cc1SCc1ccccc1`, the inhibition is 24.1%.

For `Brc1ccc2ncnc(NCc3cccnc3)c2c1`, the inhibition is -1.36%.

With `O=c1ccn([C@@H]2O[C@H](CNS(=O)(=O)c3cc4ccccc4s3)[C@@H](O)[C@H]2O)c(=O)[nH]1`, the inhibition is -0.592%.

As to `CC1CC(C)CN(CC(=O)N2c3ccccc3CCc3ccccc32)C1` (centres undefined), the inhibition is -0.982%.

As for `Cc1ccc(-c2cn3cc([N+](=O)[O-])ccc3n2)cc1`, the inhibition was 48.1%.

As to `CCCCN1CC(COCc2ccccc2)OCCS1(=O)=O` (centres undefined), the inhibition is 6.74%.

For the molecule `Nc1ccc2c(c1)C(O)c1ccc(Cl)cc1-2` (centres undefined), the inhibition is -6.14%.

Turning to `O=C(N/N=C/c1cccc(OCc2ccccc2)c1)c1ccc(Br)o1`, the inhibition was 4.51%.

On to `Cc1ccc2nc(Nc3ccccc3O)nc(-c3ccccc3)c2c1`, for which the inhibition is -6.93%.

Regarding `CCN(C(=O)COC(=O)Cc1c(F)cccc1Cl)c1c(N)n(Cc2ccccc2)c(=O)[nH]c1=O`, the inhibition is -2.14%.

With `Cc1ccc(S(=O)(=O)N(Cc2cccc([N+](=O)[O-])c2)C(=O)N2CCN(C)CC2)cc1`, the inhibition was 4.92%.

For the molecule `Cc1ccc(S(=O)(=O)N2CCN(C(=O)c3cc(S(=O)(=O)N4CCOCC4)ccc3F)CC2)cc1`, the inhibition is 3.63%.

Take `COc1ccc2nc(N3CCN(C(=O)c4ccc([N+](=O)[O-])o4)CC3)sc2c1`: the inhibition is 67.3% (active).

With `Cc1ccc(-c2nn(C(C)(C)C)c3ncnc(N)c23)cc1`, the inhibition is 3.91%.

Turning to `C=C(C)C(=O)O[C@H]1C/C(C)=C\C(=O)/C=C(\C)[C@H](O)[C@@H]2OC(=O)C(=C)[C@@H]21`, the inhibition is 85.9% (active).

Take `C[C@@H]1C[C@@H]2O[C@H]2/C=C\C=C\C(=O)Cc2c(Cl)c(O)cc(O)c2C(=O)O1`: the inhibition was 71.8% (active).

`O=c1[nH]c(=S)[nH]c(O)c1/C=C1\C=Nc2ccccc21`: the inhibition was 65.4% (active).

`CCOC(=O)C(CO)NC(=O)C1(NC(C)=O)CCCC1` (centres undefined): the inhibition was -14.8%.

Consider `CC(C)(C)c1cc(C(=O)N/N=C/c2ccc([N+](=O)[O-])s2)n[nH]1`, for which the inhibition is 85.1% (active).

Regarding `O=c1[nH]c(NCCO)nnc1Cc1ccc(Cl)cc1`, the inhibition is 5.61%.

Turning to `CC(=O)c1ccc(N2CCN(C(=O)CCNC(=O)Cn3ccc4ccccc4c3=O)CC2)cc1`, the inhibition is 0.055%.
